# Laboratory results reported in PubChem BioAssay (Tox21).
# Inconclusive results are not listed. Active and inactive are the calls of the source. Calls follow the shape of the full dose curve.
# Assay: p53 small molecule agonists, cell-based qHTS assay: qHTS cell viability counter screen (AID 1963581); also: nearly all actives have a fitted effect of over 45% in size
# Conditions: p53RE-bla HCT-116 viability, ATP luminescence, 16 h; series mostly up to 66 µM; activity change, negative = cytotoxicity: at the top concentration
# From the text: National Center for Advancing Translational Sciences [NCATS]
# Division of Preclinical Innovation [DPI]
# U.S. Environmental Protection Agency [EPA]
# National Institutes of Environmental Health Sciences [NIEHS]
# National Toxicology Program [NTP]
# U.S. Food and Drug Administration [FDA]
# p53, a tumor suppressor protein, is activated following cellular insult, including DNA damage and other cellular stresses. The activation of p53 regulates cell fate by inducing DNA repair, cell cycle arrest, apoptosis, or cellular senescence. The activation of p53, therefore, is a good indicator of DNA damage and other cellular stresses. The CellSensor p53RE-bla HCT-116 cell line (Invitrogen) contains a stably integrated beta-lactamase reporter gene under control of the p53 response elements. The activation of the reporter gene under culture conditions can be detected by fluorescence intensity. This cell line was used to screen the Tox21 compound library in a 1536-well plate format and to identify agonists that activate the p53 signaling pathway. The cytotoxicity of the Tox21 compound library against the p53 RE-bla HCT-116 cell line was tested in parallel by measuring the intra cellular ATP content in the same wells.
# Tox21 Assay Protocol Summary:
# The p53RE-bla cells were dispensed at 4,000 cells/5 ul/well in 1536-well black wall/clear bottom plates using a Multidrop dispenser. After the assay plates were incubated at a 37 C/5% CO2 incubator for 5 hours, 23 nL of compounds dissolved in DMSO, positive controls or DMSO only was transferred to the assay plate by a pin tool. The plates were incubated at 37 C for 16 hours. After 1 uL of LiveBLAzerTM B/G FRET substrate was added using a Flying Reagent Dispenser, the plates were incubated at room temperature for 2 hours, and fluorescence intensity was measured by an Envision plate reader. For cell viability readout that measures cytotoxicity, 4 ul/well of CellTiter-Glo reagent was added into the assay plates using a Flying Reagent Dispenser. After 30 min incubation at room temperature, the luminescence intensity in the plates was measured using a ViewLux plate reader.
# % is scaled to controls: 0 for no effect and ±100 for the full control effect; potency is read from the fitted curve at half-maximal effect.
Compound,"activity change, negative = cytotoxicity",Potency
CC(CN)CC(C)(C)CCN (stereo not given),11.7% [at 172 µM] (inactive),
CCn1nc(C(=O)O)c(=O)c2cc3c(cc21)OCO3,-15% [at 30.3 µM] (inactive),
CC(C)C[C@H]1C(=O)N2CCC[C@H]2[C@]2(O)O[C@](NC(=O)[C@@H]3C=C4c5cccc6[nH]c(Br)c(c56)C[C@H]4N(C)C3)(C(C)C)C(=O)N12,7.37% [at 30.3 µM] (inactive),
CC[N+](C)(CC)CCOC(=O)C1c2ccccc2Oc2ccccc21,-4.32% [at 30.3 µM] (inactive),
CO[C@]1(NC(=O)CSC(F)F)C(=O)N2C(C(=O)O)=C(CSc3nnnn3CCO)CO[C@H]21,-15.2% [at 30.3 µM] (inactive),
CCCCCCCCCCCC(=O)OCC,-9.32% (inactive),
OC[C@H]1O[C@@H]2O[C@H]3[C@H](O)[C@@H](O)[C@@H](O[C@H]4[C@H](O)[C@@H](O)[C@@H](O[C@H]5[C@H](O)[C@@H](O)[C@@H](O[C@H]6[C@H](O)[C@@H](O)[C@@H](O[C@H]7[C@H](O)[C@@H](O)[C@@H](O[C@H]8[C@H](O)[C@@H](O)[C@@H](O[C@H]9[C@H](O)[C@@H](O)[C@@H](O[C@H]1[C@H](O)[C@H]2O)O[C@@H]9CO)O[C@@H]8CO)O[C@@H]7CO)O[C@@H]6CO)O[C@@H]5CO)O[C@@H]4CO)O[C@@H]3CO,14.6% [at 30.3 µM] (inactive),
O=c1[nH]nc(-c2ccc([N+](=O)[O-])o2)o1,13.2% (inactive),
NC(=O)c1cc[n+](CC2=C(C(=O)[O-])N3C(=O)[C@@H](NC(=O)Cc4cccs4)[C@H]3SC2)cc1,-11.4% [at 30.3 µM] (inactive),
CCOC(=O)CC(=O)C(=O)OCC,-17% (inactive),
c1cc(N(CC2CO2)CC2CO2)ccc1OCC1CO1 (stereo not given),,inactive
CC(C)C(C)C,-5.96% (inactive),
O=C(c1ccccc1)C1CCC1,-1.05% (inactive),
C=C(C)c1cccc(C(=C)C)c1,-0.607% (inactive),
CCN1CCOCC1,-1.54% (inactive),
O=C1c2ccccc2C(=O)c2c(O)ccc(O)c21,0.591% (inactive),
CCCC(=O)OCC,-7.35% (inactive),
Nc1ccc(F)cc1,2.07% (inactive),
C1CCC2=NCCCN2CC1,-0.769% (inactive),
CCCCN(CCCC)c1ccc(C(=O)c2ccccc2C(=O)O)c(O)c1,,20.6 µM (active)

Compound,"activity change, negative = cytotoxicity",Potency
CC(C)C1=CC2=CC[C@@H]3[C@](C)(CCC[C@@]3(C)C(=O)O)[C@H]2CC1,5.61% (inactive),
O=[N+]([O-])c1cc[n+]([O-])cc1,7% (inactive),
O=c1[nH]c(=O)n([C@H]2C[C@H](O)[C@@H](CO)O2)cc1C(F)(F)F,-2.84% [at 30.3 µM] (inactive),
C=COCCOCCOC=C,2.89% (inactive),
C=C1CC[C@H](O)CC1=C/C=C1\CCC[C@]2(C)[C@@H]([C@H](C)/C=C/[C@H](C)C(C)C)CC[C@@H]12,6.98% (inactive),
Nc1c[n+](N2CCOCC2)no1,-6.85% [at 30.3 µM] (inactive),
CC(=O)[O][Al],4.82% (inactive),
COc1cc(Cc2cnc(N)nc2N)cc(OC)c1OC,,inactive
CCCCCCCCCCCCCBr,8.37% (inactive),
CCCCCCCCCC(C)C=O (stereo not given),-2.9% (inactive),
Cc1cccc(NC(=S)N(C)C)c1,-2.26% (inactive),
CCC(=O)/C=C/c1ccc(OC)cc1,-1.68% (inactive),
CCCC/C=C/C=C\C=O,7.73% (inactive),
CC(N=C(NC#N)Nc1ccncc1)C(C)(C)C (stereo not given),7.32% [at 30.3 µM] (inactive),
Brc1c(NC2=NCCN2)ccc2nccnc12,-15.4% [at 30.3 µM] (inactive),
C[C@]12CC[C@@H]3c4ccc(O)cc4CC[C@H]3[C@@H]1CC[C@@H]2OC(=O)CCC1CCCC1,,inactive
NCCc1cnc[nH]1,6.99% [at 30.3 µM] (inactive),
CN(C)CCOCCO,11.4% (inactive),
O=C(O)Cc1cc(I)c(Oc2cc(I)c(O)c(I)c2)c(I)c1,,22.5 µM (active)
CCCCCCCCCCCCCCCCCC[N+](C)(C)C,,16.3 µM (active)
